Measurements published in PubChem BioAssay (NCATS).
Where “and” joins values, the source holds several entries; their conditions need not be identical. Equal entries are not always repeated. Records with an inconclusive call do not appear. Some compounds were tested as several samples or in several runs, with calls that do not always agree. Calls of active or inactive are those of the source. Calls come from the whole dose curve; as a rule, active = well fitted curve in the direction sought with a large enough effect; inconclusive = small, poorly fitted or top-dose-only effect, or another doubt; inactive = no such curve, though single readings can be large; an effect the other way counts as inactive or inconclusive.

Tests used:
[1] = tested on: CRL-7250; test: Cytotoxic Profiling of Annotated Libraries Using Quantitative High-Throughput Screening (AID 1296008); details: Five cell lines viability, CellTiter-Glo ATP luminescence, 48-72 h; max response: stronger effect = lower value; note: nearly all actives have a fitted effect of over 60% in size; note: potency is the fitted concentration of half-maximal effect; for max response: % is set by controls: 0 for no effect and ±100 for the full control effect
Method in brief: (§1)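 Compounds were pin-transferred onto cells and incubated 48 or 72 hr at 37 degree Celsius, 95% humidity. CellTiter-Glo was added, plates sat 10 min at room temperature, then ATP-coupled luminescence was imaged as the viability read-out.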

[2] = tested on: HEK293; test: as above; details: Five cell lines viability, CellTiter-Glo ATP luminescence, 48-72 h; max response: stronger effect = lower value
Method in brief: as §1

[3] = tested on: HaCat; test: as above; details: Five cell lines viability, CellTiter-Glo ATP luminescence, 48-72 h; max response: stronger effect = lower value
Method in brief: as §1

[4] = tested on: KB-3-1; test: as above; details: Five cell lines viability, CellTiter-Glo ATP luminescence, 48-72 h; max response: stronger effect = lower value
Method in brief: as §1

[5] = tested on: NIH3T3; test: as above; details: Five cell lines viability, CellTiter-Glo ATP luminescence, 48-72 h; max response: stronger effect = lower value
Method in brief: as §1

[6] = tested on: HACAT; test: qHTS assay to identify novel small-molecules to repurpose for Merkel cell carcinoma treatment (AID 1296009); details: MCC and control cell lines, CellTiter-Glo viability, 72 h; at 44.8 µM (top of the series) unless noted; note: nearly all actives have a fitted effect of over 60% in size; note: potency is the fitted concentration of half-maximal effect
Method in brief: (§2)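 Cells exposed to NPC (8-point) and MIPE (11-point) compound dilutions for 72 hr at 37 degree celsius; viability read by CellTiter-Glo luminescence, normalized to no-cell and DMSO in-plate controls.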

[7] = tested on: HEK293T; test: as above; details: MCC and control cell lines, CellTiter-Glo viability, 72 h; at 44.8 µM (top of the series) unless noted
Method in brief: as §2

[8] = tested on: MCC-13; test: as above; details: MCC and control cell lines, CellTiter-Glo viability, 72 h; series mostly up to 46 µM
Method in brief: as §2

[9] = tested on: MKL-1; test: as above; details: MCC and control cell lines, CellTiter-Glo viability, 72 h; series mostly up to 46 µM
Method in brief: as §2

[10] = tested on: MKL-2; test: as above; details: MCC and control cell lines, CellTiter-Glo viability, 72 h; series mostly up to 46 µM
Method in brief: as §2

[11] = tested on: NIH3T3; test: as above; details: MCC and control cell lines, CellTiter-Glo viability, 72 h; at 44.8 µM (top of the series) unless noted
Method in brief: as §2

[12] = tested on: UISO; test: as above; details: MCC and control cell lines, CellTiter-Glo viability, 72 h; series mostly up to 46 µM
Method in brief: as §2

[13] = tested on: WaGa; test: as above; details: MCC and control cell lines, CellTiter-Glo viability, 72 h; series mostly up to 46 µM
Method in brief: as §2

[14] = tested on: C33A; test: Primary qHTS to identify gynecologic anti-cancer compounds using libraries of approved drugs and bioactive compounds (AID 1345084); details: Gynecologic cancer cell panel viability, ATPlite luminescence, 48 h; series mostly up to 57.5 µM; note: % is set by controls: 0 for no effect and ±100 for the full control effect; nearly all actives have a fitted effect of over 55% in size
Method in brief: (§3)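 48 h compound exposure at 37 C, 5% CO2; five-point qHTS. ATPlite luminescence readout of cell ATP.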

[15] = tested on: CAOV3; test: as above; details: Gynecologic cancer cell panel viability, ATPlite luminescence, 48 h; series mostly up to 57.5 µM
Method in brief: as §3

[16] = tested on: CASKI; test: as above; details: Gynecologic cancer cell panel viability, ATPlite luminescence, 48 h; series mostly up to 57.5 µM
Method in brief: as §3

[17] = tested on: Es-2; test: as above; details: Gynecologic cancer cell panel viability, ATPlite luminescence, 48 h; series mostly up to 57.5 µM
Method in brief: as §3

[18] = tested on: W2; test: qHTS profiling for inhibitors of Plasmodium falciparum proliferation (AID 504749); note: nearly all actives have a fitted effect of over 60% in size; note: potency is the fitted concentration of half-maximal effect; details: P. falciparum in erythrocytes, SYBR Green DNA, 72 h; series mostly up to 28.7 µM
Method in brief: (§4)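 P. falciparum-infected erythrocytes (0.3% parasitemia, 2.5% hematocrit final) were exposed to compounds for 72 h at 37 C in 5% CO2, then lysed with SYBR Green buffer overnight at room temperature; parasite DNA fluorescence was normalized to artemisinin and DMSO controls.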

[19] = tested on: MCC-26; test: qHTS assay to identify novel small-molecules to repurpose for Merkel cell carcinoma treatment (AID 1296009); details: MCC and control cell lines, CellTiter-Glo viability, 72 h; series mostly up to 46 µM; note: nearly all actives have a fitted effect of over 60% in size; note: potency is the fitted concentration of half-maximal effect
Method in brief: as §2

[20] = tested on: TAB165; test: qHTS profiling for inhibitors of Plasmodium falciparum proliferation (AID 504749); note: nearly all actives have a fitted effect of over 60% in size; note: potency is the fitted concentration of half-maximal effect; details: P. falciparum in erythrocytes, SYBR Green DNA, 72 h; series mostly up to 28.7 µM
Method in brief: as §4

CCn1cc(C(=O)O)c(=O)c2cc(F)c(N3CCN(C)CC3)cc21
inactive: max response [1] -3.59% | outcome [1] | max response [2] 0.679% | outcome [2] | max response [3] -4.37% | outcome [3] | max response [4] 2.67% and -1.65% | max response [5] -2.14% | outcome [5] | outcome [6] inactive [at 17.4 µM] | outcome [7] inactive [at 17.4 µM] | Potency [8] | Potency [9] | Potency [10] | outcome [11] inactive [at 17.4 µM] | Potency [12] | Potency [13] | Potency [14] | Potency [15] | Potency [16] | Potency [17]

CN(Cc1cc(Br)cc(Br)c1N)C1CCCCC1
active: Potency [18] 4.26 µM
inactive: max response [1] 1.14% | outcome [1] | outcome [2] | max response [3] 3.33% | outcome [3] | max response [4] 2.85% and 5.96% | max response [5] 1.21% | outcome [5] | outcome [6] | outcome [7] | Potency [8] | Potency [19] | Potency [9] | Potency [10] | outcome [11] | Potency [12] | Potency [13] | Potency [14] | Potency [15] | Potency [16] | Potency [17]

CNS(=O)(=O)Cc1ccc2[nH]cc(CCN(C)C)c2c1
inactive: Potency [20] | max response [1] -6.22% | outcome [1] | max response [2] 2.84% | outcome [2] | outcome [3] | max response [4] -7.88% and 1.69% | max response [5] -1.5% | outcome [5] | outcome [6] | outcome [7] | Potency [8] | Potency [19] | Potency [9] | Potency [10] | outcome [11] | Potency [12] | Potency [13] | Potency [14] | Potency [15] | Potency [16] | Potency [17]

CC(C)(Sc1cc(C(C)(C)C)c(O)c(C(C)(C)C)c1)Sc1cc(C(C)(C)C)c(O)c(C(C)(C)C)c1
inactive: Potency [20] | max response [1] -4.36% | outcome [1] | max response [2] 2.23% | outcome [2] | max response [3] 0.994% | outcome [3] | max response [4] -10.8% and 4.75% | max response [5] 1.18% | outcome [5] | outcome [6] | outcome [7] | Potency [8] | Potency [19] | Potency [9] | Potency [10] | outcome [11] | Potency [12] | Potency [13] | Potency [14] | Potency [15] | Potency [16] | Potency [17]
active: Potency [18] 4.05 µM

CS(=O)(=O)c1ccc([C@@H](O)[C@@H](CO)NC(=O)C(Cl)Cl)cc1
inactive: max response [1] -2.94% | outcome [1] | max response [3] 4.09% | outcome [3] | max response [4] -5.5% | max response [5] 1.24% and 2.73% | outcome [6] | Potency [8] | Potency [19] | Potency [9] | Potency [10] | Potency [12] | Potency [13] | Potency [14] | Potency [15] | Potency [16] | Potency [17]
active: Potency [2] 2.99 µM

COc1cc([C@@H]2c3cc4c(cc3[C@H](O)[C@H]3COC(=O)[C@H]23)OCO4)cc(OC)c1OC
47.3 nM (active) and inactive: Potency [13]
inactive: max response [1] -103% | max response [2] -87.1% | outcome [3] | outcome [6] | Potency [9] | Potency [15]
active: Potency [20] 2.24 µM | Potency [18] 1.69 µM | Potency [1] 0.0299 µM | Potency [2] 0.0422 µM | Potency [4] 32.6 nM and 0.8 nM | Potency [8] 94.4 nM and 2.6 nM | Potency [10] 0.0132 µM

Cc1cccc(Nc2ccncc2S(=O)(=O)NC(=O)NC(C)C)c1
inactive: Potency [20] | Potency [18] | max response [1] -14.3% | outcome [1] | max response [2] 1.87% and -6.16% | max response [3] -0.391% | outcome [3] | max response [4] -4.26% and -4.09% | max response [5] 4.21% and -1.03% | outcome [6] | Potency [8] | Potency [19] | Potency [9] | Potency [10] | Potency [12] | Potency [13] | Potency [14] | Potency [15] | Potency [16] | Potency [17]

Cc1cc(NS(=O)(=O)c2ccc(N)cc2)no1
inactive: max response [1] -8.57% | outcome [1] | max response [2] 1.33% and -5.68% | outcome [3] | max response [4] -10.1% | outcome [4] | max response [5] -3.95% | outcome [5] | outcome [6] | Potency [8] | Potency [9] | Potency [10] | outcome [11] | Potency [12] | Potency [13] | Potency [15] | Potency [16] | Potency [17]

O=C(N[C@H](CO)[C@H](O)c1ccc([N+](=O)[O-])cc1)C(Cl)Cl
active: Potency [2] 15.4 µM
inactive: max response [1] 2.58% | outcome [1] | outcome [2] | max response [3] -14.6% and -20.9% | max response [4] -16.7% | outcome [4] | max response [5] 4.84% and -8.61% | outcome [7] | Potency [8] | Potency [19] | Potency [9] | Potency [10] | Potency [12] | Potency [13] | Potency [14] | Potency [16] | Potency [17]
